# Source: the supplement of paper PMC8728848
# The entries come from a sample that favours the strongest signals as a whole.
# B1: PX9961Q-bfa-504-27-504 (Bacteroides fragilis) (protein)
# chain: NDWLDRKPADGIPSEDAITNYNDALTARTGMYDGIQGNSNATSYYGARMFYYGDVRADDMQARTQGMRSSSCYEMLYTVDDAPNMWNIPYNVIRRANRLIEAINEKKVTDATEAQIGKIYSEALVVRALVHFDLVRIYGMPYTADNGASLGVPVIVKPLERNDLPSRNTVAEVYTQVITDLTDAINSGYLAKDQTPGYINEWAAKALLTRVYLTKGDNENALKVAEDIITNSPYKLWTNEEYVNAWYKSNGAHTNEMIFEVVNASNDDWTDRNGIAYLLNENGYADAIVTKSFMNMLSQDPKDVRIGMVLPAQYDKDLQEEYGDAKIFINKFPADKDDVGEMRLNNLPLLRLSEVYLSAAEAAAKLGGHQDKAAKYLNEIVQRANPEAKAISEADATVERIILERRKEMIGEGQRYFDALRNNETIVRYKDEGDKGYHYSLIKESQSFDRTYFRAILPIPVDETNVNPNLRAQQNPGY
# Legend:
# Assay in all cases: glycan array binding signal (z-score within array); higher = stronger binding
# Conditions in all cases: glycan notation: IUPAC condensed, linker removed
# [1] = target: Fuc(a1-2)Gal(b1-3)GlcNAc(b1-2)Man(a1-3)[Fuc(a1-2)Gal(b1-3)GlcNAc(b1-2)Man(a1-6)]Man(b1-4)GlcNAc(b1-4)GlcNAc
# Summary of the method: (§1)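 The Consortium for Functional Glycomics database supplied 3228 glycan arrays, of which those lacking an available protein sequence were dropped. The binding signal, a within-array Z-score, was averaged across arrays of the same protein sequence and across linkers. Negative scores can be read as non-binding.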
# [2] = target: Fuc(a1-2)Gal(b1-3)GlcNAc(b1-3)Gal(b1-4)Glc
# Summary of the method: as §1
# [3] = target: Fuc(a1-2)Gal(b1-3)GlcNAc(b1-3)[Gal(b1-4)GlcNAc(b1-6)]Gal(b1-4)Glc
# Summary of the method: as §1
# Fuc(a1-2)Gal(b1-4)Glc = target: Fuc(a1-2)Gal(b1-4)Glc
# Summary of the method: as §1
# [4] = target: Fuc(a1-2)Gal(b1-4)GlcNAc(b1-6)GalNAc
# Summary of the method: as §1
# [5] = target: Fuc(a1-2)[Gal(a1-3)]Gal(b1-3)GalNAc
# Summary of the method: as §1
# [6] = target: Fuc(a1-2)[Gal(a1-3)]Gal(b1-4)Glc
# Summary of the method: as §1
# [7] = target: Fuc(a1-2)[Gal(a1-4)]Gal(b1-4)GlcNAc
# Summary of the method: as §1
# [8] = target: Fuc(a1-2)[GalNAc(a1-3)]Gal(b1-4)GlcNAc
# Summary of the method: as §1
# [9] = target: Fuc(a1-3)[Gal(b1-4)]GlcNAc(b1-2)Man(a1-3)[Fuc(a1-3)[Gal(b1-4)]GlcNAc(b1-2)Man(a1-6)]Man(b1-4)GlcNAc(b1-4)GlcNAc
# Summary of the method: as §1
# [10] = target: Fuc(a1-3)[Gal(b1-4)]GlcNAc(b1-6)GalNAc
# Summary of the method: as §1
# [11] = target: Gal(a1-3)Gal(b1-3)GlcNAc(b1-2)Man(a1-3)[Gal(a1-3)Gal(b1-3)GlcNAc(b1-2)Man(a1-6)]Man(b1-4)GlcNAc(b1-4)GlcNAc
# Summary of the method: as §1
# [12] = target: Gal(a1-3)Gal(b1-3)[Fuc(a1-4)]GlcNAc(b1-2)Man(a1-3)[Gal(a1-3)Gal(b1-3)[Fuc(a1-4)]GlcNAc(b1-2)Man(a1-6)]Man(b1-4)GlcNAc(b1-4)GlcNAc
# Summary of the method: as §1
# [13] = target: Gal(a1-4)Gal(b1-3)GlcNAc(b1-2)Man(a1-3)[Gal(a1-4)Gal(b1-3)GlcNAc(b1-2)Man(a1-6)]Man(b1-4)GlcNAc(b1-4)GlcNAc
# Summary of the method: as §1
# Gal(a1-4)Gal(b1-4)Glc = target: Gal(a1-4)Gal(b1-4)Glc
# Summary of the method: as §1
# [14] = target: Gal(b1-3)GlcNAc(b1-2)Man(a1-3)[Gal(b1-3)GlcNAc(b1-2)Man(a1-6)]Man(b1-4)GlcNAc(b1-4)GlcNAc
# Summary of the method: as §1
# [15] = target: Gal(b1-3)GlcNAc(b1-3)Gal(b1-4)[Fuc(a1-3)]GlcNAc(b1-6)[Gal(b1-3)GlcNAc(b1-3)]Gal(b1-4)Glc
# Summary of the method: as §1
# Gal(b1-3)GlcNAc6S = target: Gal(b1-3)GlcNAc6S
# Summary of the method: as §1
# [16] = target: Gal(b1-4)GlcNAc(b1-2)Man(a1-3)[Man(a1-6)]Man(b1-4)GlcNAc(b1-4)GlcNAc
# Summary of the method: as §1
# [17] = target: Gal(b1-4)GlcNAc(b1-3)Gal(b1-4)GlcNAc(b1-3)Gal(b1-4)GlcNAc(b1-2)Man(a1-3)[Gal(b1-4)GlcNAc(b1-3)Gal(b1-4)GlcNAc(b1-3)Gal(b1-4)GlcNAc(b1-2)Man(a1-6)]Man(b1-4)GlcNAc(b1-4)GlcNAc
# Summary of the method: as §1
# [18] = target: Gal(b1-4)GlcNAc(b1-3)Gal(b1-4)GlcNAc(b1-3)Gal(b1-4)GlcNAc(b1-3)Gal(b1-4)GlcNAc(b1-2)Man(a1-3)[Gal(b1-4)GlcNAc(b1-3)Gal(b1-4)GlcNAc(b1-3)Gal(b1-4)GlcNAc(b1-3)Gal(b1-4)GlcNAc(b1-2)Man(a1-6)]Man(b1-4)GlcNAc(b1-4)GlcNAc
# Summary of the method: as §1
# [19] = target: Gal(b1-4)GlcNAc(b1-3)Gal(b1-4)GlcNAc(b1-3)Gal(b1-4)GlcNAc(b1-3)Gal(b1-4)GlcNAc(b1-3)Gal(b1-4)GlcNAc(b1-2)Man(a1-3)[Gal(b1-4)GlcNAc(b1-3)Gal(b1-4)GlcNAc(b1-3)Gal(b1-4)GlcNAc(b1-3)Gal(b1-4)GlcNAc(b1-3)Gal(b1-4)GlcNAc(b1-2)Man(a1-6)]Man(b1-4)GlcNAc(b1-4)GlcNAc
# Summary of the method: as §1
# [20] = target: Gal(b1-4)GlcNAc(b1-3)Gal(b1-4)[Fuc(a1-3)]GlcNAc(b1-3)Gal(b1-4)[Fuc(a1-3)]GlcNAc
# Summary of the method: as §1
# [21] = target: Gal(b1-4)GlcNAc(b1-6)GalNAc
# Summary of the method: as §1
# Gal3S(b1-3)GlcNAc = target: Gal3S(b1-3)GlcNAc
# Summary of the method: as §1
# Gal6S(b1-4)Glc6S = target: Gal6S(b1-4)Glc6S
# Summary of the method: as §1
# Gal6S(b1-4)GlcNAc = target: Gal6S(b1-4)GlcNAc
# Summary of the method: as §1
# GalNAc(b1-4)Gal(b1-4)Glc = target: GalNAc(b1-4)Gal(b1-4)Glc
# Summary of the method: as §1
# [22] = target: Glc(a1-6)Glc(a1-6)Glc(a1-6)Glc
# Summary of the method: as §1
# Glc(b1-4)Glc = target: Glc(b1-4)Glc
# Summary of the method: as §1
# [23] = target: GlcA3S(b1-3)Gal(b1-4)GlcNAc(b1-3)Gal(b1-4)Glc
# Summary of the method: as §1
# [24] = target: GlcNAc(b1-3)Gal(b1-4)GlcNAc
# Summary of the method: as §1
# [25] = target: GlcNAc(b1-3)Gal(b1-4)GlcNAc(b1-3)Gal(b1-4)GlcNAc(b1-3)Gal(b1-4)GlcNAc(b1-2)Man(a1-3)[GlcNAc(b1-3)Gal(b1-4)GlcNAc(b1-3)Gal(b1-4)GlcNAc(b1-3)Gal(b1-4)GlcNAc(b1-2)Man(a1-6)]Man(b1-4)GlcNAc(b1-4)[Fuc(a1-6)]GlcNAc
# Summary of the method: as §1
# GlcNAc(b1-3)Man = target: GlcNAc(b1-3)Man
# Summary of the method: as §1
# [26] = target: GlcNAc(b1-4)Gal(b1-4)GlcNAc
# Summary of the method: as §1
# [27] = target: GlcNAc(b1-4)GlcNAc(b1-4)GlcNAc(b1-4)GlcNAc(b1-4)GlcNAc(b1-4)GlcNAc
# Summary of the method: as §1
# GlcNAc(b1-6)GalNAc = target: GlcNAc(b1-6)GalNAc
# Summary of the method: as §1
# [28] = target: Man(a1-2)Man(a1-2)Man(a1-6)[Man(a1-3)]Man
# Summary of the method: as §1
# [29] = target: Man(a1-3)[Man(a1-6)]Man(a1-6)[Man(a1-3)]Man
# Summary of the method: as §1
# Man(a1-6)Man = target: Man(a1-6)Man
# Summary of the method: as §1
# [30] = target: Neu5Ac(a2-3)Gal(b1-4)GlcNAc(b1-2)[Neu5Ac(a2-3)Gal(b1-4)GlcNAc(b1-6)]Man(a1-6)[Neu5Ac(a2-3)Gal(b1-4)GlcNAc(b1-2)Man(a1-3)][GlcNAc(b1-4)]Man(b1-4)GlcNAc(b1-4)GlcNAc
# Summary of the method: as §1
# [31] = target: Neu5Ac(a2-6)Gal(b1-3)GlcNAc(b1-3)[Gal(b1-4)GlcNAc(b1-6)]Gal(b1-4)Glc
# Summary of the method: as §1
# [32] = target: Neu5Ac(a2-6)Gal(b1-4)GlcNAc
# Summary of the method: as §1
# [33] = target: Neu5Ac(a2-6)Gal(b1-4)GlcNAc(b1-2)Man(a1-6)[GlcNAc(b1-2)Man(a1-3)]Man(b1-4)GlcNAc(b1-4)GlcNAc
# Summary of the method: as §1
# [34] = target: Neu5Ac(a2-6)Gal(b1-4)GlcNAc(b1-2)[Neu5Ac(a2-6)Gal(b1-4)GlcNAc(b1-4)]Man(a1-3)[GlcNAc(b1-4)][Neu5Ac(a2-6)Gal(b1-4)GlcNAc(b1-2)[Neu5Ac(a2-6)Gal(b1-4)GlcNAc(b1-6)]Man(a1-6)]Man(b1-4)GlcNAc(b1-4)GlcNAc
# Summary of the method: as §1
# [35] = target: Neu5Ac(a2-6)Gal(b1-4)GlcNAc(b1-3)Gal(b1-4)GlcNAc(b1-3)GalNAc
# Summary of the method: as §1
# [36] = target: Neu5Ac(a2-6)Gal(b1-4)GlcNAc(b1-3)GalNAc
# Summary of the method: as §1
# Neu5Gc(a2-6)GalNAc = target: Neu5Gc(a2-6)GalNAc
# Summary of the method: as §1
binder,measurement,setting,value
B1,glycan array binding signal (z-score),[1],2.69
same,glycan array binding signal (z-score),[2],0.015
same,glycan array binding signal (z-score),[3],-0.322
same,glycan array binding signal (z-score),Fuc(a1-2)Gal(b1-4)Glc,-0.701
same,glycan array binding signal (z-score),[4],0.145
same,glycan array binding signal (z-score),[5],0.904
same,glycan array binding signal (z-score),[6],0.106
same,glycan array binding signal (z-score),[7],1.12
same,glycan array binding signal (z-score),[8],-0.704
same,glycan array binding signal (z-score),[9],0.155
same,glycan array binding signal (z-score),[10],4.03
same,glycan array binding signal (z-score),[11],0.772
same,glycan array binding signal (z-score),[12],8.13
same,glycan array binding signal (z-score),[13],2.6
same,glycan array binding signal (z-score),Gal(a1-4)Gal(b1-4)Glc,0.623
same,glycan array binding signal (z-score),[14],3.77
same,glycan array binding signal (z-score),[15],12.8
same,glycan array binding signal (z-score),Gal(b1-3)GlcNAc6S,-0.822
same,glycan array binding signal (z-score),[16],-0.622
same,glycan array binding signal (z-score),[17],2.45
same,glycan array binding signal (z-score),[18],2.49
same,glycan array binding signal (z-score),[19],0.85
same,glycan array binding signal (z-score),[20],-0.284
same,glycan array binding signal (z-score),[21],0.056
same,glycan array binding signal (z-score),Gal3S(b1-3)GlcNAc,-0.053
same,glycan array binding signal (z-score),Gal6S(b1-4)Glc6S,-0.063
same,glycan array binding signal (z-score),Gal6S(b1-4)GlcNAc,-0.679
same,glycan array binding signal (z-score),GalNAc(b1-4)Gal(b1-4)Glc,0.821
same,glycan array binding signal (z-score),[22],-0.611
same,glycan array binding signal (z-score),Glc(b1-4)Glc,-0.009
same,glycan array binding signal (z-score),[23],-1.22
same,glycan array binding signal (z-score),[24],-0.27
same,glycan array binding signal (z-score),[25],2.65
same,glycan array binding signal (z-score),GlcNAc(b1-3)Man,0.083
same,glycan array binding signal (z-score),[26],-0.752
same,glycan array binding signal (z-score),[27],-0.594
same,glycan array binding signal (z-score),GlcNAc(b1-6)GalNAc,0.361
same,glycan array binding signal (z-score),[28],0.712
same,glycan array binding signal (z-score),[29],0.661
same,glycan array binding signal (z-score),Man(a1-6)Man,-0.352
same,glycan array binding signal (z-score),[30],0.676
same,glycan array binding signal (z-score),[31],6.14
same,glycan array binding signal (z-score),[32],-0.355
same,glycan array binding signal (z-score),[33],-0.638
same,glycan array binding signal (z-score),[34],2.53
same,glycan array binding signal (z-score),[35],-0.164
same,glycan array binding signal (z-score),[36],-0.107
same,glycan array binding signal (z-score),Neu5Gc(a2-6)GalNAc,0.187
